The values below come from paper PMC5540273 (PLoS ONE, 2017).

Some test systems named below: CDK3; CDK4-cyclinD1; CDK4-cyclinD3; CDK4; CDK5; CDK7; CDK8; CDK9; CDKL1; CDKL2.
Holding throughout (settings): concentration: 1 μM, replicates: in singlicate; n = 1

Structures are written as SMILES.
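Note: KINOMEscan kinase panel screen.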

`CCS(=O)(=O)c1ccc(OC)c(Nc2ncc(-c3ccc(F)cc3)o2)c1.Cl` [GW591947]: the “%Inh” value with CDK3 was 0%; with CDK4-cyclinD1, 0%; with CDK4-cyclinD3 it was 0%; with CDK4, 14%; in the experiment on CDK5, 0%; with CDK7, 0%. The “%Inh” value is 19% with CDK8, 0% in the experiment with CDK9, 14% in the experiment with CDKL1 and 29% in the experiment with CDKL2.

On to `COc1cc(OC)cc(-c2cc3cnc(N)nc3nc2NC(=O)NC(C)(C)C)c1`, for which the “%Inh” value in the experiment on CDK3 was 14%; with CDK4-cyclinD1, 0%; in the experiment with CDK4-cyclinD3, 8%; in the experiment with CDK4, 0%; in the experiment on CDK5 it was 0%; in the experiment on CDK7, 31%. Further, the “%Inh” value in the experiment on CDK8, in the experiment on CDK9, in the experiment with CDKL1 and in the experiment with CDKL2 was 0% throughout.

`COc1cc(Nc2nccc(N3CCC(NC(=O)C(C)c4ccc(Cl)cc4)C3)n2)cc(OC)c1OC` (stereo not drawn) [GSK1379757]: the “%Inh” value in the experiment on CDK3 worked out at 0%; in the experiment on CDK4-cyclinD1, 0%; in the experiment on CDK4-cyclinD3, 0%; in the experiment with CDK4, 36%; in the experiment on CDK5, 0%; with CDK7, 0%. The “%Inh” value in the experiment with CDK8 is 22%; in the experiment with CDK9, 0%; in the experiment on CDKL1, 9%; in the experiment with CDKL2, 2%.
